Cruzain inh noDet – blocks cruzain activity in detergent-free assay; 2.3% of 200,000 active; Potency, µM, without a hit: max response, negative = inhibition, actives largely listed as inhibitors; purified cruzain, Z-FR-AMC fluorescence, no detergent; P25779;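 note: plate controls were enzyme without inhibitor for no effect and buffer without enzyme for full effect; nearly all actives have a fitted effect of over 40% in size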
Target sequence (P25779 123-467 limits assumed): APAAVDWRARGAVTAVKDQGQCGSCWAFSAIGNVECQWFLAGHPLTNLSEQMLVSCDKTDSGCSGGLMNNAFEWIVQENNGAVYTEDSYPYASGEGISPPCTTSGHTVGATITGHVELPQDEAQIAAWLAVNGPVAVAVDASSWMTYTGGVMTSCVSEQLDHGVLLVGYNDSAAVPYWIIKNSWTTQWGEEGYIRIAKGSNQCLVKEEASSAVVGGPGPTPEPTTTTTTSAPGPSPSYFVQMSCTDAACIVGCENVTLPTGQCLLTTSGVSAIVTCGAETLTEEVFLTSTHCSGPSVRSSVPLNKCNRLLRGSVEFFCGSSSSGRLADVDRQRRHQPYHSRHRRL
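Detergent-free condition (0.00005% Triton X-100) in acetate buffer pH 5.5 with DTT. 1.5 nM enzyme and compound were pre-mixed 15 min, then 2 uM Z-FR-AMC substrate added; reaction progress from fluorescence change between first and third reads (60 s).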
NS1 function inh – inhibitors of influenza NS1 protein function; Potency, µM (titrated, usually from 46.1 µM), for inactives: top-dose activity, positive = more growth; 0.4% of 270,000 active; AID 2326; calls by dose curve; note: actives are rising curves; nearly all actives have a fitted effect of over 50% in size
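Growth recovery, yeast-based: influenza A NS1 expressed in S. cerevisiae causes slow growth, and suppressors are detected by OD600. The parent strain without NS1 is used as positive control.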
Cruzain inh Det – cruzain (T. cruzi) inhibition with detergent; P25779; purified cruzain, Z-FR-AMC fluorescence, 0.01% Triton; Potency, µM, for inactives: max response, negative = inhibition, actives largely listed as inhibitors; 0.43% of 200,000 active;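 note: plate controls were neutral wells for no effect and buffer without enzyme for full effect; nearly all actives have a fitted effect of over 40% in size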
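Detergent-containing run (0.01% Triton X-100) in acetate buffer pH 5.5 with 5 mM DTT: enzyme at 1.5 nM final, 15 min compound preincubation at room temperature, then 2 uM Z-FR-AMC substrate. Activity taken as 60 s fluorescence increase at 360/450 nm.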
Numbers without * were called inactive; ? = inconclusive; nt = no result shown. The sample as a whole holds a higher share of hits than the screen did. Unless noted, calls come from the whole dose curve; as a rule, active = well fitted curve in the direction sought with a large enough effect; inconclusive = small, poorly fitted or top-dose-only effect, or another doubt; inactive = no such curve, though single readings can be large; an effect the other way counts as inactive or inconclusive. Potency is the fitted concentration of half-maximal effect.

SMILES	Cruzain inh noDet	NS1 function inh	Cruzain inh Det
c1ccc2c(c1)[nH]c1c(NCC3CCCO3)ncnc12 (stereo not given)	25µM*	-5%	-30%
Cn1cccc1/C=C1\C(=O)NC(=O)N(CCC2=CCCCC2)C1=O	20µM*	4%	-5%
CCn1nc(-c2cccs2)nc2c(=O)n(C)c(=O)nc1-2	2µM*	-204%	2.2µM*
Cc1ccc(NS(=O)(=O)c2ccc(N3CCN(c4ccc(O)cc4)CC3)c([N+](=O)[O-])c2)c(C)c1	-27%	16%	-8%
CCOC(=O)COC(=O)c1ccc(O)cc1	-2%	-12%	-2%
COc1ccccc1C/C(N)=N/OC(=O)COc1cccc(C)c1	-12%	1%	-6%
CCOC(=O)CNC(=O)c1sc(NC(=O)/C=C/c2ccccc2)nc1C	nt	0%	nt
CCc1ccccc1OCCOc1ccc(C)cc1OC	11%	-50%	2%
CCOC(=O)c1nn(-c2ccc(OC)cc2)c(=O)c2c(N)scc12	6%	6%	-14%
N#CC1=C2SCN(c3ccccc3)CN2C(=O)CC1c1c(Cl)cccc1Cl (stereo not given)	?	11µM*	-1%
Cc1ccccc1C(=O)NC(CC(C)C)C(=O)OCc1cc(=O)n2cc(Br)ccc2n1 (stereo not given)	16µM*	-41%	14µM*
Cc1cc(C)c2[nH]c(=O)c(CN(Cc3cccs3)C(=S)NCc3ccco3)cc2c1	?	-3%	-3%
COc1ccc(/C=N/N2CCOCC2)cc1Cn1nc(C)c([N+](=O)[O-])c1C	nt	1%	nt
COc1ccc(-c2ccc([C@H]3[C@@H]4C=CCC[C@@]4(C)C(=O)N3Cc3ccccc3)c(F)c2)cc1OC	nt	3%	nt
O=C(Nc1cccc(NC(=O)c2ccccc2Cl)c1)c1cccc(Br)c1	7.9µM*	nt	2%
O=C1C2C3C=CC(C4CC34)C2C(=O)N1/N=C/c1ccc([N+](=O)[O-])s1 (stereo not given)	-1%	9%	-2%
CC(C)OC(=O)c1cc2ccccc2[nH]1	-10%	6%	-5%
CCCCN(CC)C(=O)/C=C/c1cccc([N+](=O)[O-])c1	1%	-10%	-1%
COc1ccc(C)cc1N(C(=O)c1ccccc1F)c1nc2ccccc2s1	1.6µM*	?	-5%
Cc1cc(NC(=O)CSc2nnc(-c3c[nH]c4ccccc34)n2-c2ccc(Cl)cc2)no1	-1%	-8%	6%
Cc1cc(C(=O)COc2ccc(C#N)cc2)c(C)n1-c1ccc2c(c1)OCO2	25µM*	22%	-2%
CC1=C(c2ccc(C)cc2)S(=O)(=O)N(Cc2ccc(C(=O)Nc3ccc(C)c(F)c3)cc2)C1=O	20µM*	nt	-2%
O=S(=O)(c1cccc2nonc12)N1CCCCC1	nt	1%	nt
COc1ccc(-c2cc(C)no2)cc1S(=O)(=O)N1CCN(c2ccc(C(C)=O)cc2)CC1	-8%	nt	3%
COCCNC(=O)c1ccc(CS(=O)(=O)c2ccccc2C)o1	nt	2%	nt
SMILES	Cruzain inh noDet	NS1 function inh	Cruzain inh Det
COc1ccccc1/C=C/c1nc(C#N)c(N(C)C)o1	?	0%	14µM*
CCCOc1ccccc1C1NC(=O)NC(C)=C1C(=O)OCCOC(C)C (stereo not given)	-4%	-1%	0%
O=C1C(Cl)=C(N2CCOCC2)C(=O)N1c1cccc(C(F)(F)F)c1	nt	4%	nt
O=C(CSc1nnc(-c2cccs2)n1-c1cccc(Cl)c1)c1cccc2c1OCCO2	25µM*	18%	2%
Cc1ccn2c(CNCc3cnn(C)c3)c(C(=O)N3CCCCCC3)nc2c1	nt	0%	nt
CN1/C(=C\C(=S)NC(=O)c2ccccc2Cl)C(C)(C)c2ccccc21	32µM*	-3%	25µM*
CCOC(=O)c1c(C)[nH]c(C(=O)COC(=O)CCC2CCCC2)c1C	16µM*	-1%	8%
COc1ccc(C)cc1NC(=O)c1ccc(OC(F)F)cc1	-25%	-5%	-5%
Cc1c(N=Cc2ccc[nH]2)c(=O)n(-c2ccccc2)n1C	0%	5%	5%
Cc1ccc(C(=O)Oc2c(S(=O)(=O)c3ccccc3)c(C)nn2-c2ccccc2)cc1	-2%	nt	1%
COc1ccc(NC(=O)C(Cc2ccccc2)NS(=O)(=O)c2ccc(Br)s2)cc1OC (stereo not given)	-3%	nt	-5%
CCc1cc(=O)oc2c(CN3CCCC3)c(O)c(Cl)cc12	?	4%	28µM*
CC[n+]1c(/C=C/C=C/c2ccc(N(C)C)cc2)sc2ccccc21	nt	-73%	nt
COc1cc(SC#N)ccc1N=Cc1c(C)[nH]n(-c2ccc(C)cc2C)c1=O	-17%	-71%	-2%
Cc1ccc2c(C(=O)CSc3ccccc3)c(C)[nH]c2c1	13µM*	-5%	2%
Cc1cccc(N=C2NN=C(c3ccc4c(c3)OCCO4)CS2)c1	16µM*	-3%	-7%
O=C(Cc1ccccc1)N/N=C/c1cccn1-c1ccc([N+](=O)[O-])cc1	-24%	?	-6%
CCOC(=O)C1=C(C)N(c2ccccc2)C(=O)/C1=C\c1ccc(O)c(OC)c1	nt	2.5µM*	nt
Cc1ccc(-n2c3nc(=O)[nH]c(=O)c-3cc3cc([N+](=O)[O-])ccc32)cc1	26%	-10%	-10%
Cc1ccc(Nc2sc(C(=O)c3ccccc3)c(N)c2S(=O)(=O)c2ccccc2)c(C)c1	10µM*	nt	-4%
Cn1c(C(=O)Nc2ccc3c(c2)OCO3)cc2sccc21	25µM*	-65%	-6%
CC(C)(C)[C@H]1C=C(C(=O)N2CCOCC2)O[C@@H](OCCCCO)C1	nt	1%	nt
CC1C(c2ccccc2)N(C)C(c2ccccc2)CC1(O)c1ccccc1 (stereo not given)	5%	10%	5%
COc1cc(C2c3c(-c4c(C)cc(C)cc4O)n[nH]c3C(=O)N2CCCOC(C)C)cc(OC)c1OC (stereo not given)	22%	nt	-3%
O=S(=O)(Nc1nc2ccccc2nc1N1CCc2ccccc2C1)c1ccc(Br)cc1	7.9µM*	-36%	-4%
SMILES	Cruzain inh noDet	NS1 function inh	Cruzain inh Det
CC1=CC(C)(C)N(C(=O)CN2C(=O)c3ccccc3C2=O)c2ccc(C)cc21	-7%	-11%	-5%
COc1cccc(CNC(=O)C(=O)Nc2c3c(nn2-c2ccccc2)CSC3)c1	?	nt	0%
Cc1ccc(N)cc1C	-2%	nt	9%
CC1=C(C(=O)NCc2ccc(Cl)cc2)C2(CCCCC2)OC1=O	0%	nt	0%
CCOC(=O)c1sc(NC(=O)C(OC(C)=O)c2ccccc2)nc1C (stereo not given)	-2%	-7%	-17%
CC1CCC/C(=N\NC(=S)NCc2ccccc2)C1 (stereo not given)	-2%	6%	-1%
O=C(NC(=Nc1nc2ccccc2o1)NC(=O)c1ccccc1)c1ccccc1	13µM*	-9%	-2%
COc1ccc(Cl)cc1NC(=O)c1nc(S(C)(=O)=O)ncc1N(Cc1ccc(C)cc1)Cc1ccco1	?	nt	0%
CCOc1ccc2nc(NC(=O)CS(=O)(=O)c3ccc(Cl)cc3)sc2c1	5µM*	nt	-10%
CCc1cc(=O)oc2c(CN3CCN(C)CC3)c(O)c(Cl)cc12	?	-1%	?
Cc1ccc(C(=O)Nc2ccccc2)cc1S(=O)(=O)Nc1ccccc1	8%	nt	-8%
COc1cc(-n2c(-c3ccccc3)n[nH]c2=S)c(OC)cc1Cl	nt	11%	nt
O=C1C2=C(Nc3ccccc3SC2c2c(F)cccc2Cl)c2ccccc21 (stereo not given)	-14%	nt	-4%
Cc1cccc(C(=O)N2CCc3cc(-c4nc(NC(=O)CN5CCCC5)sc4C)ccc32)c1	nt	7%	nt

Source: PubChem
